# From PubChem BioAssay
# Rows were chosen to be rich in hits. Some 27% of all compounds tested hit in one or more screens of this group.
# CYP2C9 act = human CYP2C9 activators, primary screen, biochemical, luminescence. activation factor at 5 µM. AID 1024, 2008. Cytochrome P450 2C9 (Homo sapiens), P11712. hit rate 1.4% among 96,000. recombinant CYP2C9, luciferin-H conversion; stronger effect = higher value; factor 1 = untreated enzyme, 0 = blocked;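 active means activation factor of 2 or more for CYP2C9 at a 5 µM dose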;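 further: 0 = sulfaphenazole-blocked wells and 1 = vehicle-only wells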
# Target sequence (P11712 whole entry, looked up): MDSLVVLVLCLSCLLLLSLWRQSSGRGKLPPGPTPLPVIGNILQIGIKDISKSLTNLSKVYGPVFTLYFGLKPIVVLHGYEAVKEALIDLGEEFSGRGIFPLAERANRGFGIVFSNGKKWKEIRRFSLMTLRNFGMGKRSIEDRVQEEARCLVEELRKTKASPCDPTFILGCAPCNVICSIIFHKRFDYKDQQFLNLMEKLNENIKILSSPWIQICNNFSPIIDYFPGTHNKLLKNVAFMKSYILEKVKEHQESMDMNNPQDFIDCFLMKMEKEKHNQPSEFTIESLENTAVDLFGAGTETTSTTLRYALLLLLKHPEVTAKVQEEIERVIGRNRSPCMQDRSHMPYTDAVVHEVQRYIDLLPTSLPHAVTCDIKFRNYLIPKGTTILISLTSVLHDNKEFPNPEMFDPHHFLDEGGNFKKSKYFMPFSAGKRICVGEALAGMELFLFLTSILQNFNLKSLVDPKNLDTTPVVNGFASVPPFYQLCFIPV
# CYP2C19 act = human CYP2C19 activators, primary screen, biochemical, luminescence; 96,000 tested, under 10 active; recombinant CYP2C19, luciferin-H EGE luminescence; stronger effect = higher value; 0 = fully inhibited enzyme, 1 = untreated enzyme; activation factor at 5 µM; Cytochrome P450 2C19 (Homo sapiens), P33261;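 active means activation factor of at least 2 at 5 µM in the primary screen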;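 further: 0 = wells with 2.5 mM tranylcypromine and 1 = vehicle-only wells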
# Cav32 inh = Cav3.2 calcium influx blockers – cell-based, Fluo-4 calcium fluorescence, FDSS, MLSMR library, primary screen | Voltage-dependent T-type calcium channel subunit alpha-1H (Homo sapiens), O95180 | Cav3.2-expressing cells; stronger effect = lower value | B-score at 10 µM | hit rate 4% among 100,000 | AID 449739, 2010;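 active means single-dose well whose peak fluorescence ratio is a statistical outlier from its plate by either plate-standardised score or position-corrected B-score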
# CYP2C9 inhib = blockers of cytochrome P450 2C9 activity – biochemical, luminescence, ADME assay, primary screen; P11712; inhibition, % at 5 µM; hit rate 20% among 96,000; AID 777, 2007; CYP2C9 Supersomes, luciferin-H conversion;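 active means blocking of liver enzyme CYP2C9 beyond about 50% at 5 µM, limit read from the data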
# CYP2C19 inhib = blockers of cytochrome P450 2C19 activity – biochemical, luminescence, ADME assay, primary screen | P33261 | CYP2C19 Supersomes, luciferin-H EGE luminescence, 30 min | inhibition, % at 5 µM | hit rate 21% among 96,000 | AID 778, 2007;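 active means CYP2C19 inhibition above a set limit at 5 µM in the primary screen, cut at about 50% in these data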;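 further: plate controls were negative control wells for no effect and 2.5 mM tranylcypromine positive control for full effect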
# The depositor's hits bear a star; · = not tested or not shown.
SMILES,CYP2C9 act,CYP2C19 act,Cav32 inh,CYP2C9 inhib,CYP2C19 inhib
CC1CC(Nc2ccccc2)c2ccccc2N1C(=O)c1cccnc1 (stereo unspecified),·,·,0.2,·,·
Cc1ccc(Cn2c(C(C)Nc3nc(-c4ccc(F)cc4)cs3)nc3cc(C(F)(F)F)ccc32)cc1 (stereo unspecified),·,·,0.4,·,·
N/C(=N\S(=O)(=O)c1ccc(Cl)s1)c1ccccc1,0.6,0,-5.8*,43,97*
O=C(c1ccc2c(c1)OCO2)N1CCN(c2ccccc2)CC1,0.5,0.1,0.018,45,88*
CCCCC(=Nc1ccc(N)cc1)C1=C(O)C(C(=O)OC)C(C)(C)CC1=O (stereo unspecified),0.5,1,1.2,51*,2
Cc1cccc(S(=O)(=O)C(C#N)c2nc3ccccc3nc2N2CCOCC2)c1 (stereo unspecified),0.4,0.7,-1.9,56*,29
O=C(c1ccccc1F)N(Cc1ccc(F)cc1)C1CCS(=O)(=O)C1 (stereo unspecified),0.9,0.2,0.91,15,83*
COC(=O)c1ccc(-c2ccc(OC)c([C@H]3[C@H]4C=CC[C@@H](C)[C@@H]4C(=O)N3Cc3ccccc3)c2)cc1,·,·,-2.6,·,·
CSc1nnc(C)c(/C=C/Nc2ccc(Cl)cc2)n1,0.4,0.7,-3.6,57*,30
O=C(CN1CCN(c2ccc(F)cc2)CC1)N1N=CCC1c1ccccc1 (stereo unspecified),0.9,0.4,0.4,13,63*
CCC(C)NC(=O)CCS(=O)(=O)c1ccc(Br)s1 (stereo unspecified),0.9,0.8,·,10,24
Cc1cccc(NC(=O)CCNS(=O)(=O)c2cccc3nsnc23)c1,0.8,0.3,0.73,18,67*
O=C(CCCNS(=O)(=O)c1cccc2nsnc12)NCCc1ccccc1,1,0.5,0.35,0,50
Cc1nc2c(o1)CCc1ccccc1C2N1CCN(C)CC1 (stereo unspecified),1.2,1.1,0.31,-17,-7
Cc1cc(C)cc(C(=O)N2CC(=O)Nc3ccccc32)c1,0.6,0.5,-2.5,36,53*
COc1ccc(S(=O)(=O)CCC(=O)N2c3ccccc3CC2C)cc1 (stereo unspecified),2*,0.6,0.31,-96,38
CCOC(=O)C1=C(C)N(c2ccccc2)C(=O)C1,·,·,-2.9,·,·
CC1(C)CC2(CCO1)N1CC3(C)CN2CC(C)(C1)C3O (stereo unspecified),0.5,0.9,-0.13,52*,8
COc1ccc(N(CC(=O)Nc2cccc(C(F)(F)F)c2)S(C)(=O)=O)cc1,·,·,-3.3*,·,·
c1ccc(CCSc2nccn2-c2ccccc2)cc1,0.5,0.4,-3.3,54*,61*
CCn1c(SCc2nc(-c3ccccc3)no2)nnc1-c1ccco1,·,·,-0.45,·,·
O=C1CSC(c2nn(-c3ccccc3)cc2-c2cc3ccccc3oc2=O)N1Cc1ccco1 (stereo unspecified),0.2,0.4,-1.7,84*,55*
CCCCNCc1cc(Cl)c(OCCC)c(OCC)c1,0.6,0.3,-1.3,35,68*
CC(=O)N(CC1CCCO1)c1nnc(-c2ccccn2)s1 (stereo unspecified),0.7,0.8,0.87,26,24
COc1ccc(-c2noc(-c3ccccc3-c3ccccc3)n2)cc1OC,0.3,0.6,·,67*,36
SMILES,CYP2C9 act,CYP2C19 act,Cav32 inh,CYP2C9 inhib,CYP2C19 inhib
O=C(c1cccc(S(=O)(=O)N2CCCCC2)c1)N1CCN(S(=O)(=O)c2ccc(F)cc2)CC1,0.6,0.6,·,41,35
O=S(=O)(NCc1ccc(Cl)cc1)c1cnc[nH]1,0,0.2,0.79,95*,78*
CN1CCN(C(=O)c2ccc(C3SCC(=O)N3Cc3ccco3)cc2)CC1 (stereo unspecified),1,0.9,-0.45,0,6
CCO[C@H]1OC(C(=O)NCc2nc3ccccc3[nH]2)=C[C@@H](c2ccc3c(c2)OCO3)[C@@H]1CCCO,·,·,0.22,·,·
CCOc1cc(C(c2c(C)[nH][nH]c2=O)c2c(C)[nH][nH]c2=O)ccc1OCc1ccc([N+](=O)[O-])cc1,0.7,0.4,-0.11,34,60*
O=C(NCc1ccc2c(c1)OCO2)c1cccnc1,0.9,0.4,-1.5,11,59*
C#CCOCCOCCOCCNc1nc(N2CCN(C(=O)C([C@@H](C)CC)n3cc(C(N)CO)nn3)CC2)nc(N2CCN(C(=O)[C@H](CCC(=O)O)n3cc(C(N)[C@H](C)CC)nn3)CC2)n1 (stereo partly specified),·,·,0.012,·,·
O=C(CSc1nnc(Cc2cccs2)n1Cc1ccco1)Nc1cccc(Cl)c1,0.9,0.6,-3.5,14,38
